The values below come from the antibiotic and cytotoxicity screens of Wong et al. (2023).

Structures are written as SMILES. Out of some 39,000 compounds screened, about 3,300 (8.5%) were called active. What follows is part of a selection rich in actives, with near analogues and random picks from the rest.

In the test the test system is HepG2. The test is described as follows: cytotoxicity call (relative viability < 0.9). The following applies: 10 µM.
In the case of `Cc1ccccc1S(=O)(=O)N1C[C@H](O)COC[C@H]2O[C@@H](CC(=O)NCCc3ccccc3)CC[C@@H]21`, the cytotoxicity call is “inactive”. With `CC(C)CC#Cc1ccc2c(c1)O[C@@H](CN(C)Cc1cncnc1)[C@@H](C)CN([C@H](C)CO)S2(=O)=O`, the cytotoxicity call is “inactive”. In the case of `Cc1ccc(S(=O)(=O)N(C)C[C@H]2Oc3c(NC(=O)c4ccncc4)cccc3C(=O)N([C@@H](C)CO)C[C@@H]2C)cc1`, the cytotoxicity call is “inactive”. Then `C[C@@H]1CN([C@@H](C)CO)C(=O)Cc2cc(NC(=O)Nc3ccc(F)cc3)ccc2O[C@H]1CN(C)Cc1ccc(Oc2ccccc2)cc1`, with “active”; and `CO[C@H]1CN(C)C(=O)c2cc(NC(=O)C3CC3)ccc2OC[C@H](C)N(C(=O)Cc2ccccn2)C[C@H]1C`, with “inactive”; and `CCCNC(=O)c1cc2c(c(-c3cccc(-c4ccc(F)cc4)c3)n1)[C@@H](CCO)N([S@](=O)C(C)(C)C)C2`, with “inactive”. The entry for `CCS(=O)(=O)Nc1ccc2c(c1)C(=O)N(C)C[C@H](OC)[C@@H](C)CN(C(=O)c1ccc3c(c1)OCO3)[C@@H](C)CO2` is “inactive”; for `C[C@H](CO)N1C[C@H](C)[C@@H](CN(C)C(=O)Nc2ccc(C(F)(F)F)cc2)Oc2c(NC(=O)c3ccc(-c4nccs4)cc3)cccc2C1=O` it is “inactive”; for `CCCCOc1ccc(C(=O)CCN2CCCCC2)cc1.Cl` it is “active”. Then `C[C@@H]1CCCCO[C@@H](CN(C)C)[C@H](C)CN([C@H](C)CO)C(=O)c2cc(NC(=O)Nc3ccc(C(F)(F)F)cc3)ccc2O1`, with “inactive”; and `C[C@H](CO)N1C[C@H](C)[C@H](CN(C)Cc2ccc3c(c2)OCO3)OCCCC[C@H](C)Oc2ccc(NC(=O)NC3CCCCC3)cc2C1=O`, with “active”; and `O=c1c(O)c(-c2cc(O)c(O)c(O)c2)oc2cc(O)cc(O)c12`, with “inactive”. As to `CNC[C@@H]1OCCCC[C@@H](C)Oc2ccc(NS(=O)(=O)c3cn(C)cn3)cc2C(=O)N([C@@H](C)CO)C[C@@H]1C`, the cytotoxicity call is “inactive”.

Turning to `O=C(CCNc1n[nH]c(=O)[nH]c1=O)N1CCOCC1`, the cytotoxicity call is “active”. With `N=C(N=C(N)N)N1CCOCC1`, the cytotoxicity call is “inactive”.

Consider `C[C@H](CO)N1C[C@H](C)[C@H](CN(C)Cc2ccncc2)Oc2c(NC(=O)c3cnccn3)cccc2C1=O`, for which the cytotoxicity call was “inactive”. Then `Cc1ccc(S(=O)(=O)N(C)C[C@H]2OCCCC[C@H](C)Oc3ccc(NC(=O)CCC(F)(F)F)cc3C(=O)N([C@H](C)CO)C[C@@H]2C)cc1`, with “inactive”; and `Cc1ccc(-c2ccc3c(c2)O[C@@H](CN(C)C(=O)Nc2ccc(C(F)(F)F)cc2)[C@@H](C)CN([C@@H](C)CO)S3(=O)=O)cc1`, with “inactive”. Turning to `OCc1cn(-c2ccccc2)nn1`, the cytotoxicity call is “inactive”. Then `COc1ccc(NC(=O)Nc2cccc3c2O[C@@H](CN(C)S(C)(=O)=O)[C@H](C)CN([C@H](C)CO)C3=O)cc1`, with “inactive”; and `C[C@@H]1CN([C@H](C)CO)C(=O)Cc2cc(NC(=O)c3ccncc3)ccc2O[C@@H]1CN(C)Cc1ccc(Oc2ccccc2)cc1`, with “inactive”; and `C[C@@H]1CN([C@H](C)CO)C(=O)c2cc(NC(=O)Nc3ccccc3)ccc2O[C@@H](C)CCCCO[C@H]1CN(C)C(=O)Cc1ccccc1`, with “inactive”. Then `CCOC(=O)Nc1nc2ccccc2[nH]1`, with “inactive”. Then `CN(C)C(=O)c1ccc(-c2ccc3n(c2=O)C[C@@H]2[C@@H](CO)[C@H](C(=O)NCCc4ccccc4)N[C@H]32)cc1`, with “inactive”. For the compound `C#CC1(O)CCC2C3CCC4=CCCCC4C3C(=C)CC21CC` (stereo unspecified), the cytotoxicity call was “inactive”. The entry for `CO[C@H]1CN(C)C(=O)c2ccc(NC(=O)C3CC3)cc2OC[C@@H](C)N(C(=O)C2CCOCC2)C[C@H]1C` is “inactive”; for `COc1ccc(S(=O)(=O)N(C)C[C@H]2OCCCC[C@H](C)Oc3ccc(NC(=O)NC4CCCCC4)cc3C(=O)N([C@H](C)CO)C[C@H]2C)cc1` it is “inactive”; for `C[C@@H]1CN([C@@H](C)CO)C(=O)Cc2cc(NC(=O)Nc3ccc4c(c3)OCO4)ccc2O[C@H]1CN(C)Cc1ccc(Oc2ccccc2)cc1` it is “inactive”. Then `COc1ccc([Si](C)(C)[C@@H]2[C@@H](CCOC(=O)NCCCCCC(=O)NO)O[C@]3(C(=O)N(Cc4ccccc4)c4ccc(I)cc43)[C@H]2C)cc1`, with “inactive”; and `Cc1ccc(S(=O)(=O)N2C[C@H](O)COC[C@@H]3O[C@@H](CC(=O)NCc4ccc(Cl)c(Cl)c4)CC[C@H]32)cc1`, with “inactive”; and `C[C@@H]1CN([C@H](C)CO)C(=O)c2cccc(NS(=O)(=O)c3cccs3)c2O[C@H]1CN(C)Cc1ccc(-c2ccccc2)cc1`, with “inactive”. The entry for `C[C@H](CO)N1C[C@H](C)[C@@H](CN(C)S(=O)(=O)c2cn(C)cn2)Oc2ccc(NS(C)(=O)=O)cc2CC1=O` is “inactive”; for `NC(=O)CC[C@H]1CCCNC1` it is “inactive”.

For `CCCOc1ccnc2c1c(=O)n(C)c(=O)n2C`, the cytotoxicity call is “inactive”. The entry for `C[C@H]1CN([C@@H](C)CO)S(=O)(=O)c2ccc(C#CCC3CCCC3)cc2O[C@H]1CN(C)C(=O)CN(C)C` is “active”; for `O=C(C[C@@H]1CC[C@@H]2[C@H](COC[C@@H](O)CN2S(=O)(=O)c2ccccc2)O1)N1CCc2ccccc2C1` it is “inactive”.
